Data published in PubChem BioAssay AID651923 (Vanderbilt Specialized Chemistry Center, 2012).
Activity calls are given as the source filed them. How the calls were made is not given here.

Biological target: Muscarinic acetylcholine receptor M1 (Homo sapiens) (UniProt P11229)
Experiment: human M1 receptor potentiation, selectivity assay for M5 PAM project, CHO cells (AID 651923)

Chain of Muscarinic acetylcholine receptor M1 (Homo sapiens) (P11229 whole entry, looked up): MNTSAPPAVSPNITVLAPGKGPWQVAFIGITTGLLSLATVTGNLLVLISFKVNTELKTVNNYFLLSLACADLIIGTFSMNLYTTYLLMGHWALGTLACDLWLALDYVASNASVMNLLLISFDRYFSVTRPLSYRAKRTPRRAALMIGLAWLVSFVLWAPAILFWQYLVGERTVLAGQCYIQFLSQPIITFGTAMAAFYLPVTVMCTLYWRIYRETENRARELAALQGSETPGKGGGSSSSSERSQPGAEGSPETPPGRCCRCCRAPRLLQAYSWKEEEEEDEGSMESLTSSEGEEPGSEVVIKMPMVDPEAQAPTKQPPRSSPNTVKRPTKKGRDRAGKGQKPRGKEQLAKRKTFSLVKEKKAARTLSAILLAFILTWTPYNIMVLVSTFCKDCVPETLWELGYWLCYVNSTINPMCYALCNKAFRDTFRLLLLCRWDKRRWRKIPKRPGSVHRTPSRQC

O=C1C(=O)N(CCOc2ccccc2)c2ccc(OC(F)(F)F)cc21
outcome: inactive
